Experimental data reported in PubChem BioAssay (NCATS).
Results filed as inconclusive are left out. Calls of active or inactive are those of the source. Unless noted, calls come from the whole dose curve; as a rule, active = well fitted curve in the direction sought with a large enough effect; inconclusive = small, poorly fitted or top-dose-only effect, or another doubt; inactive = no such curve, though single readings can be large; an effect the other way counts as inactive or inconclusive.

Assays:
[1] = Cell Viability - BJ (AID 421; calls by dose curve;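 note: potency is the fitted concentration of half-maximal effect; cells exposed to compound for 40 hours at 37 °C before readout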); settings: BJ fibroblast viability, qHTS
Method in brief: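 Cytotoxicity as drop in intracellular ATP (CellTiter-Glo, 20 min RT) after 40 hr compound exposure of BJ fibroblasts at 37 °C. Titrations scaled between DMSO and 100 uM tamoxifen, Hill-fitted for AC50.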

[2] = Cell Viability - Jurkat (AID 426;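 active = dose-dependent loss of cell ATP signal giving a full or clear fitted curve, ranked by lower potency value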;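 note: potency is the fitted concentration of half-maximal effect; cells exposed to compound for 40 hours at 37 °C before ATP read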); settings: qHTS
Method in brief: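 Cells of the human T-cell leukemia line Jurkat (E6-1) are seeded at 5000 per well, treated with compound across a concentration range for 40 hours at 37 °C, then lysed with CellTiter-Glo; luminescence reports ATP.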

[3] = Cell Viability - Hek293 (AID 427;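 active = compounds whose dose-response curve shows a full or clear partial loss of cell viability, called from curve shape rather than a numeric limit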;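 note: potency is the fitted concentration of half-maximal effect; cells exposed to compound for 40 hours at 37 °C before reading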); settings: qHTS
Method in brief: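 Luminescent ATP content (CellTiter-Glo, 20 min at room temperature) was measured after a 40 hr, 37 °C compound exposure of HEK293 cells. AC50 values came from Hill-equation fits of qHTS concentration-response data normalized to DMSO and 100 uM tamoxifen.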

[4] = Cell Viability - HepG2 (AID 433; calls by dose curve;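 note: potency is the fitted concentration of half-maximal effect; potency for ATP loss meaning cytotoxicity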); settings: qHTS
Method in brief: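 HepG2 hepatocellular carcinoma cells (1500/well) were treated with compounds for 40 h at 37 °C in complete medium; intracellular ATP was read by CellTiter-Glo luminescence. Data were normalized to DMSO and 100 uM tamoxifen, and AC50 came from Hill fits.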

[5] = Cell Viability - MRC5 (AID 434; calls by dose curve;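 note: potency is the fitted concentration of half-maximal effect; potency reflects cytotoxicity seen as loss of intracellular ATP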); settings: MRC5 lung fibroblast viability, qHTS
Method in brief: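 AC50 values come from Hill-equation fits of intracellular ATP loss, measured by CellTiter-Glo luminescence. Normal lung fibroblasts (MRC5) had 40 hr compound treatment at 37 C, normalized between DMSO and 100 uM tamoxifen.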

[6] = Cell Viability - N2a (AID 540); settings: N2a mouse neuroblastoma cell viability; at 92.2 µM (top of the series);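 note: plate controls were DMSO alone for no effect and tamoxifen control for full effect; nearly all actives have a fitted effect of over 45% in size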
Method in brief: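 Cytotoxicity was scored as loss of cellular ATP in N2a cells, a mouse neuroblastoma line. Compounds are applied in a qHTS concentration series for 40 hr at 37 °C.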

[7] = Cell Viability - NIH 3T3 (AID 541); settings: NIH 3T3 cell viability, qHTS; at 92.2 µM (top of the series);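 note: plate controls were DMSO alone for no effect and tamoxifen positive control for full effect; nearly all actives have a fitted effect of over 25% in size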
Method in brief: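 Cells seeded at 1000/well, rested 5 hr at 37 °C, then dosed and incubated 40 hr at 37 °C. CellTiter-Glo added, 20 min room temperature, luminescence read. AC50 by Hill fit.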

[8] = Cell Viability - H-4-II-E (AID 543); settings: H-4-II-E rat hepatoma viability; series mostly up to 92.2 µM; note: % is set by controls: 0 for no effect and ±100 for the full control effect; nearly all actives have a fitted effect of over 35% in size
Method in brief: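 Cells seeded at 1500 per well and rested 5 hr; compounds added; 40 hr incubation at 37 °C; CellTiter-Glo added, 20 min at room temperature; luminescence read. Hill-equation fits gave AC50.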

[9] = Cell Viability - SH-SY5Y (AID 544); settings: SH-SY5Y neuroblastoma cell viability; series mostly up to 92.2 µM; note: nearly all actives have a fitted effect of over 55% in size
Method in brief: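 Cells were plated at 1500 per well and allowed 5 hr at 37 °C. Compounds were added across a concentration range and incubated 40 hr at 37 °C. CellTiter-Glo was added for 20 min at room temperature before luminescence reading.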

[10] = Cell Viability - Renal Proximal Tubule (AID 545); settings: renal proximal tubule cells viability; series mostly up to 91.7 µM; note: nearly all actives have a fitted effect of over 40% in size
Method in brief: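 Primary rat renal proximal tubule cells (1000/well) were treated with compounds for 40 hr at 37 °C in complete medium. Intracellular ATP was measured by CellTiter-Glo luminescence, and AC50 values came from Hill-equation fits of concentration-response data.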

[11] = Cell Viability - Mesenchymal (AID 546); settings: mesenchymal cells viability, qHTS; series mostly up to 91.7 µM;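 note: cells exposed to compound for 40 hours before reading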
Method in brief: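 CellTiter-Glo luminescence (intracellular ATP, 20 min room temperature) after 40 hr compound exposure at 37 °C of 1000 glomerulus-derived human kidney mesenchymal cells/well; AC50 values obtained by fitting qHTS concentration-response data to the Hill equation.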

[12] = Cellular Toxicity (caspase-3) HepG2 (AID 654); settings: HepG2 caspase-3 activation, luminescence, 0% = DMSO only, 100% = tamoxifen; series mostly up to 92.2 µM;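 note: cells exposed to compound for 16 hours before reading; 0% = DMSO alone and 100% = caspase signal from 100 µM tamoxifen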
Method in brief: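 Caspase 3/7 activation in HepG2 is measured as rising luminescence after a 16 hr treatment at 37 °C. Values are scaled between DMSO basal and 100 uM tamoxifen, and AC50 is fitted with the Hill equation.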

[13] = Cellular Toxicity (caspase-3) Jurkat (AID 655); settings: Jurkat caspase-3 activation, luminescence, DMSO = 0%, tamoxifen = 100%; series mostly up to 92.2 µM;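 note: cells exposed to compound for 16 h at 37 °C before reading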
Method in brief: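 Jurkat cells (5000/well) in complete medium were treated with compounds for 16 hr at 37 °C, then Caspase-Glo 3/7 luminescence was read after 20 min at room temperature. Data normalized to DMSO (basal) and 100 uM tamoxifen (100%); AC50 from Hill fit.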

[14] = Cellular Toxicity (caspase-3) HUV-EC-C (AID 656); settings: HUV-EC-C cells, caspase-3 activation (apoptosis), vehicle = 0, 100 µM tamoxifen = 100%; series mostly up to 92.2 µM
Method in brief: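 HUV-EC-C endothelial cells, 1000/well, were pre-incubated 5 hr at 37°C, then exposed to compounds for 16 hr at 37°C. Caspase-Glo 3/7 luminescence was read after 20 min at room temperature. AC50 came from Hill fits, normalized to DMSO and 100 uM tamoxifen.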

[15] = Cellular Toxicity (caspase-3) SHSY5Y (AID 657); settings: SH-SY5Y caspase-3 activation, DMSO zero, 10 µM staurosporine = 100%; series mostly up to 91.7 µM
Method in brief: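 SH-SY5Y human neuroblastoma cells (1500/well) were treated with compounds for 16 h at 37 °C, then Caspase-Glo 3/7 luminescence was read after 1 h at room temperature. Data normalized to DMSO and 10 uM staurosporine; AC50 from Hill fits.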

[16] = Cellular Toxicity (caspase-3) BJ (AID 658); settings: BJ fibroblasts, luminescence, normalized: DMSO 0%, staurosporine 100%; series mostly up to 91.7 µM
Method in brief: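 Caspase-Glo 3/7 luminescence, read 1 hr after reagent at room temperature, in normal BJ fibroblasts exposed 16 hours at 37 °C. AC50 values from Hill-equation concentration-response, scaled between DMSO basal and 10 uM staurosporine as 100%.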

[17] = Cellular Toxicity (caspase-3) MRC-5 (AID 659); settings: MRC-5 cells, luminescence, normalized: DMSO 0%, 10 µM staurosporine 100%; series mostly up to 91.7 µM
Method in brief: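 Luminescent Caspase-Glo 3/7 read-out (1 h, room temperature) after a 16 h, 37 °C compound exposure of MRC-5 lung fibroblasts at 1500 cells/well. Concentration-response AC50 from Hill equation; 0% DMSO, 100% 10 uM staurosporine.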

[18] = Cellular Toxicity (caspase-3) Mesangial (AID 660); settings: mesangial cells, normalized: DMSO 0%, 100 µM tamoxifen 100%; series mostly up to 91.7 µM;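 note: combined caspase 3 and 7 activity read by Caspase-Glo luminescence; cells exposed to compound for 16 h before the caspase read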
Method in brief: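 Seed cells derived from normal human renal glomeruli, incubate 5 h, add compounds across concentrations and incubate 16 h at 37 °C. Caspase 3/7 activation is then quantified by luciferase light, with AC50 derived by Hill modeling.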

[19] = Cellular Toxicity (caspase-3) SK-N-SH (AID 661); settings: SK-N-SH caspase-3 activation, qHTS, DMSO as zero, staurosporine as full; series mostly up to 91.7 µM
Method in brief: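 Cells were seeded and incubated 5 hr at 37 °C, dosed with compound over a concentration range for 16 hr, then given Caspase-Glo 3/7 reagent for 1 hr at room temperature before luminescence reading.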

[20] = Cellular Toxicity (caspase-3) H-4-II-E (AID 663); settings: H-4-II-E rat hepatoma, scaled: DMSO 0%, 100 µM tamoxifen 100%; series mostly up to 92.2 µM;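 note: cells exposed to compound for 16 hr before readout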
Method in brief: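 Caspase 3/7 activation measured by luminescent aminoluciferin substrate cleavage after 16 hr compound treatment of H-4-II-E cells in complete medium. Increase normalized between DMSO (basal) and 100 uM tamoxifen (100%); Hill-equation AC50 from concentration-response.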

[21] = Cellular Toxicity (caspase-3) Hek293 (AID 664); settings: HEK293 caspase-3 activation, DMSO = 0%, 100 µM tamoxifen = 100%; series mostly up to 92.2 µM;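 note: cells exposed to compound for 16 h at 37 °C before readout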
Method in brief: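 qHTS, HEK293 (human embryonic kidney), 16 h cpd exposure in complete medium. Caspase-3/7 activation = luminescence increase; normalized to DMSO/100 uM tamoxifen; Hill-fit AC50.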

Oc1ccccc1Cl
inactive: Potency [1] > 92 µM | Potency [2] > 92 µM | Potency [3] > 92 µM | Potency [4] > 92 µM | Potency [5] > 92 µM | activity change, negative = cytotoxicity [6] -11.6% | activity change, negative = cytotoxicity [7] -20.7% | outcome [8] | outcome [9] | outcome [10] | outcome [11] | outcome [12] | outcome [13] | outcome [14] | outcome [15] | outcome [16] | outcome [17] | outcome [18] | outcome [19] | outcome [20] | outcome [21]
